Source: PubChem (several laboratories)
Shown are actives, neighbours in structure and some others; about 4% of the full set was active somewhere.
697 NFkB inh – inhibitors of the PMA/ionomycin-induced NF-kB reporter in 697 B cells; 697 B-cell NF-kB luciferase reporter, 16 h; inhibition, % at 4 µM; 330,000 compounds, 0.33% hits; AID 435022; in the data active = inhibition above about 35%
Beta apoptosis – beta cell apoptosis inhibition | protection from apoptosis, % (concentration not given with the values) | 300,000 compounds, 0.8% hits | AID 435005 | INS-1E cytokine-induced death, ATP luminescence, 48 h; percent of positive-control rescue, neutral wells zero;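 active = Every replicate reaches about 75%, or at least half do and their mean reaches it too, limit read from the data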;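 note: 0% = cytokine-treated negative control wells and 100% = positive control rescue; higher means more ATP so stronger rescue from cytokine killing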
Jurkat NFkB inh – lowers PMA/ionomycin-induced NF-kB signal in Jurkat cells. PMA/ionomycin-induced NF-kB luciferase reporter, luminescence. inhibition, % at 4 µM. 330,000 compounds, 0.53% hits; in the data active = inhibition above about 50%
Mdm2 MdmX PPI – human Mdm2/MdmX binding inhibition | O15151+Q00987 | AID 485346 | inhibition, % at 8 µM | 330,000 compounds, 3% hits | SaOS-2 split-luciferase Mdm2/MdmX complementation, luminescence;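 active = inhibition of at least 50% at 8 µM in the primary screen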
Target sequence (O15151 whole entry, looked up): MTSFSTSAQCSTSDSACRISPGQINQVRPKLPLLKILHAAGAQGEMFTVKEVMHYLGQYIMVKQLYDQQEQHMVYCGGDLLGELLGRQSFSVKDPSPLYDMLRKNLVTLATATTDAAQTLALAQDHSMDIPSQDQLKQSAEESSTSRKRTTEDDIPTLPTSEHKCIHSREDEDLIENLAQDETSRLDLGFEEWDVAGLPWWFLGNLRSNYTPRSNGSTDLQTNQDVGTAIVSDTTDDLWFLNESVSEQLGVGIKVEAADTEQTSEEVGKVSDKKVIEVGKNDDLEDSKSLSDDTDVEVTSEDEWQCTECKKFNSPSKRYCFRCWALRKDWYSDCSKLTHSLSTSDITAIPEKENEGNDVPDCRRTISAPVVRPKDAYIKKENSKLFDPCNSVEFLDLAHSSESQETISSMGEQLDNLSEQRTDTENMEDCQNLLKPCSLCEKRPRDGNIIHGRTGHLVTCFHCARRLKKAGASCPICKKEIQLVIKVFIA
Target sequence (Q00987 whole entry, looked up): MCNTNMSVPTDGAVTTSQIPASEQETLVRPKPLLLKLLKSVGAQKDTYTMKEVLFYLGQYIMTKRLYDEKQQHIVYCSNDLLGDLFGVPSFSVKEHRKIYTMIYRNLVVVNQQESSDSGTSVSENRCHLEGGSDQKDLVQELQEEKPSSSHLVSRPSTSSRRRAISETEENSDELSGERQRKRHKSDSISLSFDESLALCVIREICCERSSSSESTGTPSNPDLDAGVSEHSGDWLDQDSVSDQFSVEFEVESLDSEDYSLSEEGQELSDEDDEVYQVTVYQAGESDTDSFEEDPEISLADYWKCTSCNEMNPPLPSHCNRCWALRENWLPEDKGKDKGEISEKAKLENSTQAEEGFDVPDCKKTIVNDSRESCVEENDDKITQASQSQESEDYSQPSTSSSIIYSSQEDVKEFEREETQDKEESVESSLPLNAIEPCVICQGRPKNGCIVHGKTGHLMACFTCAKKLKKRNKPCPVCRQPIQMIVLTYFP
Gli-Sufu block – blocks Gli-Sufu signaling in a luciferase reporter; inhibition, % at 5 µM; Sufu-KO-LIGHT fibroblasts, Gli luciferase reporter luminescence; 340,000 compounds, 0.74% hits;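 active = inhibition above about 55%, limit read from the data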;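 note: 0% = DMSO-treated cells and 100% = wells with medium but no cells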
Mdm2 MdmX conf – confirmation of human Mdm2/MdmX interaction inhibitors; Mdm2-MdmX binding, luminescent assay; shares compounds with Mdm2 MdmX PPI; 10,000 compounds, 55% hits; inhibition, % at 8 µM; in the data active = inhibition above about 40%
FLuc counter – full-length luciferase inhibition in Mdm2/MdmX counter-screen; 6,200 compounds, 77% hits; shares compounds with Mdm2 MdmX PPI; inhibition, % at 8 µM; SaOS-2 full-length luciferase counterscreen, luminescence;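 active = mean inhibition at 8 µM reaching about 37%, which flags the compound as non-specific, limit read from the data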;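 note: p53-null SaOS-2 cells with luciferase driven by a doxycycline-inducible promoter; compound on cells about two nights before reading with doxycycline added after day one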
Active calls of the source: *; / = no result given.

SMILES	697 NFkB inh	Beta apoptosis	Jurkat NFkB inh	Mdm2 MdmX PPI	Gli-Sufu block	Mdm2 MdmX conf	FLuc counter
Cc1nnnn1/C(=C\c1ccccc1)C(=O)OCC(=O)NC1CCCCC1	1	-30	6	62*	6	45*	45*
CC(=O)Nc1ccc(NC(=O)c2cc([N+](=O)[O-])cc([N+](=O)[O-])c2)cc1	0	0	-1	-11	3	/	/
CCOC(=O)Cn1c(=NC(=O)c2ccc([N+](=O)[O-])s2)sc2ccccc21	-11	19	11	30	24	/	/
CC(C)CN(C(=O)CCC(=O)OCC(=O)NCCc1ccccc1)c1c(N)n(CC(C)C)c(=O)[nH]c1=O	24	2	13	13	18	/	/
CC1=NNC(=O)C1CCC(=O)N/N=C/c1c(Cl)cccc1Cl (centres undefined)	13	-3	-1	-1	0	/	/
O=C1N(c2ccccc2C(F)(F)F)O[C@]1(c1ccccc1)C1CCCCC1	14	-4	16	85*	2	62*	51*
OC(CSc1ccccc1)CN1CCN(c2ccc(Cl)cc2)CC1 (centres undefined)	/	/	/	/	-24	/	/
CC(=O)Nc1ccc(NC(=O)c2nc(S(=O)(=O)Cc3ccccc3)ncc2Cl)cc1	-131	-24	8	46	5	/	/
Cc1ccc(C2=NNC3(CCOC(C)(C)C3)S2)cc1 (centres undefined)	-57	9	-18	-56	19	/	/
O=C(CSc1ccc2nnc(-c3ccc(Cl)cc3)n2n1)N1CCCc2ccccc21	-1	45	11	84*	23	35	90*
CC(=O)NC(c1ccccc1)c1cc([N+](=O)[O-])c2cccnc2c1O (centres undefined)	-237	37	13	63*	-2	67*	50*
COc1ccc(/C(C)=N/NC(=O)c2nnn(-c3nonc3N)c2CN(C)c2ccccc2)cc1	-27	15	8	50*	-9	2	/
COc1ccc(-n2c(O)c(C=Nc3ccccc3)c3ccccc3c2=O)cc1OC	13	14	9	80*	4	11	/
COc1ccc(Nc2ncnc3ccc(Br)cc23)cc1OC	7	-13	16	58*	-33	64*	31
Cc1ccnc(NC(=O)CCC2COc3ccccc3O2)c1 (centres undefined)	-9	-6	-1	19	4	/	/
COc1ccc(C2c3ccc4ccccc4c3Oc3ncn(CCCO)c(=N)c32)cc1 (centres undefined)	-18	8	3	93*	5	30	/
COc1ccc2[nH]c3c(c2c1)CCN1C(=O)C(CC(=O)NCCC2=CCCCC2)C[C@H](C(=O)N2CCCCC2)[C@@]31CCc1ccccc1 (some centres undefined)	-2	/	/	88*	17	-33	/
CC(=O)Nc1cccc(NC(=O)CSc2nc(C)c(C)c(C)c2C#N)c1	19	1	-3	6	0	/	/
c1ccc2c(-c3ccc(OCCN4CCCCC4)cc3)c(-c3ccsc3)sc2c1	9	7	5	68*	16	25	/
Cc1cc(C)nc(/N=C(\N)Nc2ccc(S(=O)(=O)O)cc2)n1	-6	/	3	19	-10	/	/
O=C(NNC(=O)c1cccnc1SCc1cccc([N+](=O)[O-])c1)c1ccccn1	-37	/	-5	55*	45	79*	21
COCCN=c1scc(-c2cc(OC)c(OC)c(OC)c2)n1/N=C/c1c(C)[nH]c2ccccc12	-3	4	10	59*	38	19	/
COc1ccc(N2CCN(C(=O)c3sc4ncn(CC(=O)N5CCCCC5C)c(=O)c4c3C)CC2)cc1 (centres undefined)	-11	-8	8	4	-2	/	/
N/C(=N\OC(=O)CC(c1ccccc1)c1ccccc1)c1cccnc1	-13	2	1	88*	1	64*	100*
O=C(Nc1cccc(C(F)(F)F)c1)C1CCN(S(=O)(=O)c2cccnc2)CC1	-7	3	7	9	-2	/	/
SMILES	697 NFkB inh	Beta apoptosis	Jurkat NFkB inh	Mdm2 MdmX PPI	Gli-Sufu block	Mdm2 MdmX conf	FLuc counter
COc1cc(C)c(Cl)cc1S(=O)(=O)N1CCSC1	-44	-7	-19	-2	-10	/	/
CCN(CC)CCCN(C(=O)c1ccccc1F)c1nc(-c2ccc(OC)cc2)cs1	-27	-5	-27	50*	34	42*	69*
COCCCNc1nc(N)c([N+](=O)[O-])c(Nc2cc(OC)ccc2OC)n1	-10	-8	25	70*	-15	27	/
O=C(CN1C(=O)S/C(=C/c2ccncc2)C1=O)N1CCOCC1	-42	-8	-1	65*	3	-21	/
CC1(C)NC(=O)N(CC(=O)N2CCN(c3ccc([N+](=O)[O-])cc3)CC2)C1=O	16	1	14	-9	5	/	/
CC(C)CC(NC(=O)C(NC(=O)C1CCC(=O)N1C(=O)OCc1ccccc1)C(C)C)C(=O)N1CCCC1C(N)=O (centres undefined)	7	-3	12	-3	-20	/	/
CC(=O)Nc1sc2c(c1-c1nc3ccccc3s1)CN(C(C)C)CC2	-5	97*	35	99*	-25	93*	57*
COC(=O)c1cc(=O)n(Cc2ccco2)c(=Nc2ccc(F)cc2)s1	28	-14	4	58*	5	30	/
O=C1C=CC(=O)N1c1cccc2cccnc12	/	/	/	/	12	/	/
COc1ccc(N2CC(C(=O)NC3=NCCS3)CC2=O)cc1 (centres undefined)	10	-8	8	7	-1	/	/
CCCCNC(=S)Nc1ccc(-c2nc3ccc(C)cc3s2)cc1	-212	1	-117	-243	-81	/	/
Cc1nc2c3cc(F)ccc3n(CCN3CCCCC3)c2s1	-4	60	44	56*	11	56*	68*
O=C(c1ccc(Cl)cc1)C1CCN(C(=O)c2ccc(F)cc2)CC1	-24	3	6	12	14	/	/
CN(C(=O)C1CCN(S(=O)(=O)c2cccs2)CC1)C1CCCCC1	11	-1	-4	-6	0	/	/
Cc1cc(Oc2nc3c(C)cccn3c(=O)c2/C=C(\C#N)S(=O)(=O)c2ccc(Cl)cc2)ccc1Cl	9	44	-6	57*	-3	-1	/
Cc1ccc(S(=O)(=O)N2c3cc(C)ccc3OCC2C(C)(C)C)cc1 (centres undefined)	-6	0	32	63*	7	72*	48*
O=[N+]([O-])c1cc2c(cc1/C=N/Nc1nc(Nc3ccccc3)nc(N3CCCCC3)n1)OCO2	-62	10	-41	64*	-18	42*	37*
C=CC[C@H](CC(=O)N(CCO)Cc1ccccc1)C(=O)NCCOC(=O)[C@@H](CC=C)CC(=O)OC(C)(C)C	0	-3	0	21	-10	/	/
Cc1cccc(C)c1OCC(=O)N/N=C/c1ccc2c(c1)OCO2	-25	10	24	50*	-3	59*	56*
COc1ccc(C(=O)c2no[n+]([O-])c2C(=O)c2ccc(OC)cc2)cc1	-7	-13	11	62*	43	26	/
